Experimental data: PubChem BioAssay AID449762 (Southern Research Specialized Biocontainment Screening …, 2010)
Out of some 330,000 compounds screened, about 1,900 (0.58%) were called active. Roughly 4% stayed inconclusive and do not appear here. Rule as the data show it: inconclusive = inhibition above about 70% without an active follow-up result; inactive = below that. These entries were drawn from the full list. Results with a measured potency or affinity are listed apart.

Test: M. tuberculosis growth inhibition, HTS (AID 449762);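 also: bacterial growth assessed after seven days of incubation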
Settings: M. tuberculosis H37Rv growth inhibition, 7H9 media; at 25 µM; active compounds read high

Row | Structure (SMILES) | inhibition
1 | CN(C)S(=O)(=O)c1ccc(C(=O)/C=C/c2cccnc2)cc1 | 18.5% (inactive)
2 | Cc1cccc2c1N(CCOc1ccc(C(C)(C)C)cc1)C(=O)C2=O | 4.9% (inactive)
3 | Cc1ccc(OCCCN2C(=O)C(=O)c3cccc(C)c32)cc1 | 9.09% (inactive)
4 | COc1ccc(N2CCN(C(=O)CCc3nnc4ccc(N5CCOCC5)nn34)CC2)cc1 | -1.82% (inactive)
5 | COc1cc(N)c(Cl)cc1C(=O)NC1CN2CCC1CC2 (stereo not drawn) | 4.28% (inactive)
6 | CCOc1cc(N)c(Cl)cc1C(=O)NCC1CN(Cc2ccc(F)cc2)CCO1 (stereo not drawn) | -1.66% (inactive)
7 | COc1ccc(S(=O)(=O)N2CCOC2CNC(=O)C(=O)NCc2ccco2)cc1 (stereo not drawn) | 0.26% (inactive)
8 | CCC(C)Nc1nc(Cl)nc(NCCOc2ccccc2)n1 (stereo not drawn) | 5.37% (inactive)
9 | O=C(CCC(=O)N(CC(=O)NC1CCCCC1)CC1CCCO1)Nc1nccs1 (stereo not drawn) | -1.08% (inactive)
10 | O=C(Nc1cccnc1Cl)c1cc(-c2ccc(Cl)cc2)on1 | 5.26% (inactive)
11 | Cc1c(Cl)cccc1NC(=O)c1cc(-c2ccco2)on1 | 3.35% (inactive)
12 | O=[N+]([O-])c1ccc(-c2cnc(SCc3ccccc3Cl)[nH]2)cc1 | -2.76% (inactive)
13 | COc1ccccc1CSc1ncc(-c2ccc([N+](=O)[O-])cc2)[nH]1 | -2.06% (inactive)
14 | COCC(=O)N1CCC(Oc2cccc(C(=O)NCc3ccccn3)c2)CC1 | -0.85% (inactive)
15 | CCCCN1C(=O)/C(=C2/C=CC=CN2C)SC1=S | -5.48% (inactive)
16 | O=C(O)CCN1C(=O)C(=C2CCCCCC2)SC1=S | -3.58% (inactive)
17 | CCCCn1nc2cc(C(=O)NCc3ccc(OC(F)(F)F)cc3)ccc2c1OC | 6.36% (inactive)
18 | O=C(NN1CCOCC1)C12CC3CC(CC(C3)C1)C2 | -3.63% (inactive)
19 | COc1ccc2c3c([nH]c2c1)[C@H]1C[C@H]2[C@H](C[C@@H](O)[C@H](OC)[C@H]2C(=O)O)CN1CC3 | 1.26% (inactive)
20 | COc1ccc2c3c([nH]c2c1)C1CC2C(CC(O)C(OC)C2C(=O)O)CN1CC3 (stereo not drawn) | -4.38% (inactive)
21 | C=Cn1nc(C)c2ccccc2c1=O | -3.9% (inactive)
22 | COC(=O)c1cc(=O)n(Cc2ccc(F)cc2)c(=Nc2ccccc2)s1 | 4.7% (inactive)
23 | COC(=O)c1cc(=O)n(CCc2ccccc2)c(=Nc2ccc(F)cc2)s1 | 4.1% (inactive)
24 | COc1cccc(NC(=O)[C@H](CC(C)C)NC(=O)N2CCn3c2nc2ccccc23)c1 | 11.4% (inactive)
25 | NC(=O)[C@H](Cc1cc2ccccc2s1)NC(=O)[C@@H]1CC2(CC(c3cccc(NC(=O)[C@@H]4CCC(=O)N4)c3)=NO2)CN1C(=O)c1ccccc1 (stereo partly drawn) | -4.74% (inactive)

Row | Structure (SMILES) | inhibition
26 | NC(=O)C1CCN(CCCNC2CC(=O)N(Cc3ccc(N4CCCC4=O)cc3)C2=O)CC1 (stereo not drawn) | -6.69% (inactive)
27 | Nc1cc(C(=O)OCC(=O)NNC(=O)c2ccccc2)ccc1Cl | 35.4% (inactive)
28 | Nc1cc(C(=O)OCC(=O)NNC(=O)c2ccccc2F)ccc1Cl | 25.6% (inactive)
29 | CCOc1cc(Cl)c(CNCCCN2CCOCC2)cc1OC | 5.34% (inactive)
30 | CCOC(=O)c1c(C)[nH]c(C(=O)COC(=O)c2cc(C)oc2C)c1C | -7.77% (inactive)
31 | COc1ccc(-c2ccc(C#N)c(SCC(=O)NCCc3ccccc3)n2)cc1OC | 8.95% (inactive)
32 | N#Cc1ccc(-c2ccc3c(c2)OCO3)nc1SCC(=O)OCc1ccccc1 | -7.31% (inactive)
33 | S=C(NC1CCCCC1)N1CCN(Cc2ccccc2Cl)CC1 | 1.74% (inactive)
34 | COc1ccc2c(COC(=O)CCS(=O)(=O)c3ccccc3)cc(=O)oc2c1 | -17.5% (inactive)
35 | O=c1[nH]c(CSc2ccccn2)nc2ccccc12 | 3.19% (inactive)
36 | Cn1c(SCc2nc3ccccc3c(=O)[nH]2)nc2ccccc21 | 1.19% (inactive)
37 | O=C(c1ccco1)N1CCN(C(=S)Nc2ccc(Br)cc2Cl)CC1 | -10.4% (inactive)
38 | COc1cccc(-c2cc(C(=O)O)no2)c1 | -0.44% (inactive)
39 | COC(=O)c1cc(-c2ccccc2)on1 | 69.8% (inactive)
40 | CCOc1ccc(NC(=O)COc2nsnc2N2CCOCC2)cc1 | -1.39% (inactive)
41 | CCN(c1ccccc1)S(=O)(=O)c1ccc(Cl)c(NC(=O)COC(=O)c2ccc[nH]c2=O)c1 | -8.08% (inactive)
42 | CCCCCCn1nc(C(=O)OCC(=O)c2c(N)n(C)c(=O)n(C)c2=O)c2ccccc2c1=O | 9.07% (inactive)
43 | COc1ccc2c3n(nc2c1)CCN=C3c1ccc(Cl)cc1 | 4.84% (inactive)
44 | COc1ccc(C2=NCCn3nc4cc(OC)ccc4c32)cc1 | 1.06% (inactive)
45 | O=C(NCCCn1ccnc1)c1cc2cc([N+](=O)[O-])ccc2oc1=O | -5.35% (inactive)
46 | Cc1ccc2[nH]c(C)c(CCNC(=O)c3c(N)no[n+]3[O-])c2c1 | -0.11% (inactive)
47 | O=C(NC1CCCCC1)C(c1cccs1)N(CC1CCCO1)C(=O)c1csnn1 (stereo not drawn) | -12% (inactive)
48 | CC(=O)c1ccc(S(=O)(=O)N2CCc3ccccc3C2)cc1 | 0.34% (inactive)
49 | CC1CC(C)CN(C(=O)CSc2nnc(-c3ccc(Cl)s3)o2)C1 (stereo not drawn) | 20.5% (inactive)
50 | CCOC(=O)N1CCN(C(=O)CSc2nnc(-c3ccccc3OC)o2)CC1 | 41.9% (inactive)

Row | Structure (SMILES) | inhibition
51 | O=C(c1cc2n(n1)C(C(F)(F)F)CC(c1ccc(F)cc1)N2)N1CCCC1 (stereo not drawn) | -3.19% (inactive)
52 | O=C(Nc1cccnc1Cl)c1cccc(F)c1 | 9.84% (inactive)
53 | CC(C)(C)NC(=O)COC(=O)c1ccc(F)cc1Cl | 49.4% (inactive)
54 | CC(C)NC(=O)COC(=O)c1cc(Br)ccc1Cl | 21.9% (inactive)
55 | COc1ccc(NC(=O)CCC(=O)Nc2nnc(C3CCCCC3)s2)c(OC)c1 | 7.63% (inactive)
56 | OCC1(Cc2cccc(Cl)c2)CCCN(Cc2ccc(F)c(F)c2)C1 (stereo not drawn) | 16.1% (inactive)
57 | Cc1cc(CN2CCCC(CO)(Cc3cccc(Cl)c3)C2)n[nH]1 (stereo not drawn) | 2.25% (inactive)
58 | c1ccc(-c2nc3ccccc3[nH]2)cc1 | 9.27% (inactive)
59 | c1ccc2nc3c(nc2c1)[nH]c1ccccc13 | -2.41% (inactive)
60 | CC1(C)Cc2c(cnn2-c2cccc(F)c2)C(NC(=O)CSc2ccncc2)C1 (stereo not drawn) | -11.2% (inactive)
61 | CCCCN1C(=N)N([C@@H](C)CN2CCC[C@H]2CN2C(N)=NC[C@H]2CC(C)C)C[C@H]1[C@H](C)CC | -9.24% (inactive)
62 | O=c1c2ccccc2oc2cc(NCCCn3ccnc3)ccc12 | 64.1% (inactive)
63 | O=c1c2ccccc2oc2ccc(NCCCn3ccnc3)cc12 | -0.23% (inactive)
64 | Nc1c(C(=O)Nc2ccc3c(c2)OCCO3)nnn1Cc1ccc(Cl)cc1 | 0.83% (inactive)
65 | Nc1ccc(N(CCO)CCO)cc1 | 6.03% (inactive)
66 | CCN(CC)c1ccccc1 | 5.27% (inactive)
67 | O=C(NCc1ccc(Cl)cc1)C1CCN(c2cnccn2)CC1 | 1.73% (inactive)
68 | Cc1ccc(NC(=O)Cn2cccc2)cc1 | 3.9% (inactive)
69 | CC(C)(C)c1csc(NNC(=O)c2ccc(Br)cc2)n1 | 66.5% (inactive)
70 | COc1ccc2[nH]c3c(c2c1)CCN1C(=O)N([C@@H](C)C(=O)NCCc2ccc(OC)c(OC)c2)C(=O)[C@]31C | -11.9% (inactive)
71 | CN(C)/C=C1\C(=O)N(c2ccc([N+](=O)[O-])cc2)N=C1c1ccccc1 | -2.09% (inactive)
72 | CN(C)/C=C1/C(=O)N(c2ccc([N+](=O)[O-])cc2)N=C1c1ccccc1 | 0.35% (inactive)
73 | NC(=O)c1ccsc1N | 6.02% (inactive)
74 | NC(=O)c1ccc(Cn2c(C(=O)c3ccc(Cl)cc3)c3ccccc3[n+]2[O-])cc1 | 2.02% (inactive)
75 | COCCn1c(-c2ccc(OC)cc2)cnc1SCC(=O)Nc1cccc2ccccc12 | 57.1% (inactive)

Row | Structure (SMILES) | inhibition
76 | CCOc1ccc(CNc2ncc(-c3ccccc3)n2C)cc1 | 8.71% (inactive)
77 | Cn1c(CCNC(=O)c2ccco2)nc2ccccc21 | -1.68% (inactive)
78 | Cc1cccc(NC(=O)CCCNC(=O)c2ccc(Cl)cc2)n1 | -15.3% (inactive)
79 | COc1ccc(NCc2ccc(OC)c(Cn3ccnc3)c2)c(OC)c1 | 17.3% (inactive)
80 | COc1cc(Cn2ccnc2)c(OC)cc1Cn1ccnc1 | 0.13% (inactive)
81 | CCCC(=O)Nc1ccc(-c2csc(NNC(C)=O)n2)cc1 | 8.91% (inactive)
82 | CN(C)CCOc1ncnc2c1oc1ccccc12 | -7.93% (inactive)
83 | CCc1nc(OCCN(C)C)c2oc3ccccc3c2n1 | 5.77% (inactive)
84 | O=C(CCSc1nc(-c2ccco2)cc(C(F)(F)F)n1)NCc1ccccn1 | -4.91% (inactive)
85 | Cc1ccc(C)n1-n1c(C)nc2scc(-c3cccs3)c2c1=O | 1.92% (inactive)
86 | Cc1nc2scc(-c3cccs3)c2c(=O)n1N | -9.74% (inactive)
87 | CCCCc1nn(-c2cc(Cl)ccc2OC)c2c1C(=O)CCC2 | -11.2% (inactive)
88 | CCOC(=O)c1nn(-c2ccc(F)cc2)c2nc(CC(C)C)c(C#N)c(=O)n12 | -13.7% (inactive)
89 | Cc1cccc(OC(C)C(=O)OCC(=O)N2CCN(c3ccccc3)CC2)c1 (stereo not drawn) | 69.9% (inactive)
90 | Cc1ccc(C(=O)OCC(=O)N2CCC(c3ccccc3)=N2)cc1 | -0.51% (inactive)
91 | CCc1cc(C(=O)OCC(=O)N2CCC(c3ccccc3)=N2)sc1C | 9.02% (inactive)
92 | COc1ccc(NC(=O)c2cc(-c3cc(C)ccc3O)n[nH]2)cc1Cl | -5.54% (inactive)
93 | CC(C)(Oc1ccc(Cl)cc1)C(=O)NCc1n[nH]c(=O)c2ccccc12 | -7.84% (inactive)
94 | Cc1nn(C)cc1/C=N/NC(=O)C(C)(C)Oc1ccc(Cl)cc1 | -2.26% (inactive)
95 | Cc1ccc(CNC(=S)Nc2ccc(C)c([N+](=O)[O-])c2)cc1 | 1.67% (inactive)
96 | CCOc1ccc(NC(=S)Nc2cc(C)[nH]n2)cc1 | 11.8% (inactive)
97 | Cc1ccc(NC(=S)Nc2cc(-c3ccccc3)[nH]n2)cc1Cl | 3.77% (inactive)
98 | CCOc1ccc(NC(=S)/C(=C(\[O-])c2ccc(C)c([N+](=O)[O-])c2)[n+]2ccccc2)cc1 | -4.46% (inactive)
